Measured values taken from the OligoGym collection.

target: PRB2; test: pooled miR-30 sensor sort-seq; sequence = guide strand; settings: shRNA
Further: reference of the scale not given here.

Sequence	sensor-assay potency score (higher = more potent)
TTGGGACTTGTTGTCTCCTTGT	-0.258
TCGGGACTTGTTGTCTCCTTGT	-0.96
TGGCTTTCCTGCTATTAGGGAG	-0.778
TCGAGAACTTCGGGACTTGTTG	-0.988
TTCGGGACTTGTTGTCTCCTTG	-0.146

target: PRDM11; test: as above; settings: shRNA

Sequence	sensor-assay potency score (higher = more potent)
TGTTGTTGCACACTGACTGTAG	0.562
TTGTTGTTGCACACTGACTGTA	-0.0431
TCCGACAATAATCTCATCCAAA	-1.56
TCATCCAAACCAACTTACCTGC	-0.593
TTCTGGGTTATCCAGAACCTGC	-1.79
TAATTCTGCCTGGAGCTCCCGA	-0.672
TAAGCATGTCTAATTCTGCCTG	-0.386
TTTCTTCTTCTTAGCTTGGGGG	-0.807
TTTTCTTCTTCTTAGCTTGGGG	-0.102
TTGCACACTGACTGTAGGCGTC	-0.555
TTCTTCTTCTTAGCTTGGGGGT	-0.763
TATATTCTGCACACCATGGGTC	0.141

target: PREB; test: as above; settings: shRNA

Sequence	sensor-assay potency score (higher = more potent)
TTCTTTATGCCTGTCTTGGCGG	-0.991
TTCGTGGGCTTTGAACTCCAGA	-1.33
TTGAACTCCAGAACCTTCTCCA	0.863
TAAAGTCTGTCTGCACCGCCTG	-0.668
TTCACTGACATCGAGGCAGGAG	0.301
TTGATGTGCCTGGAAGCGCAGG	-0.963
TAAGGGTAGACTACCTAGGAAC	-1.26
TTGTGGGGAATTTGCACTGTGA	-0.563
AAAGTCTGTCTGCACCGCCTGC	-1.08
TTCTGCAGTGGATCGGAGCTAA	0.0919
ATCGGAGCTAAAGTCTGTCTGC	-0.682
TTGCACTGTGAAGAGTCGCAGG	-0.529

target: PRKAR1B; test: as above; settings: shRNA

Sequence	sensor-assay potency score (higher = more potent)
TTGCTGTATAACAGTCTCCCCA	-0.886
TAACGCTGAATGTTCCTCTTGA	0.692
TACACCTCGGCACTCACGCCTC	-1.12
TCTAGGATGGAGACCTTGCTGA	-0.482
TTTCTCTCCATCTTCAAACTGG	-0.327
TTGATCAACGACATAGAAGTTG	-0.313
TATAACAGTCTCCCCAGCGATG	-1.57
AACTCCTCGTACATCTTGCGTT	-1.1
TTCCTTCTCCAGCTTCTCGAAG	-1.27
TCCATCTTCAAACTGGACGGGC	-0.749
TTCCTCTTGAGGATCTCAGAGC	-0.844
